Source: PubChem
KDM5B inh: KDM5B demethylase inhibition; Q9UGL1; KDM5B demethylase, FDH-coupled NADH fluorescence (FDH is formaldehyde dehydrogenase); Potency, µM (doses to about 57.7 µM), most hits filed as inhibitors; hit rate 2.6% among 220,000; AID 1347165; active = well fitted inhibition curve with a large enough effect; also: 0% is about no effect; nearly all actives have a fitted effect of over 70% in size
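qHTS format, multiple compound concentrations. Buffer 50 mM HEPES pH 7.5/0.01% Tween-20; 200 nM KDM5BΔAP final; 10 min compound preincubation; substrate-mix levels 12.5 µM peptide, 25 µM α-KG, 0.25 mM NAD⁺; 30 min RT; ΔRFU.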
* = called active by the depositor; i = inactive; ! = not active in a repeat. This excerpt belongs to a sample that is enriched for hits. Potency is read from the fitted curve at half-maximal effect.

SMILES | KDM5B inh
Cc1ccc(-c2ncc(CCNC(=O)c3ccccc3)[nH]2)cc1 | i
O=C(Cn1nc(C(=O)O)c2ccccc2c1=O)Nc1ccc(F)c(F)c1 | i
Cc1ccc(CC(=O)N(CC#N)C2CC2)s1 | i
COc1ccc(OCC2(C)COc3ccc(C(=O)N4CCN(C)C(=O)C4)cc3N2)cc1 (stereo not given) | i
O=C(Nc1cccc(Cl)c1)c1cnc2c(c1)N(Cc1ccccc1)CCC2 | 35.5µM*
O=C(Nc1ccc(C2(C(=O)O)CCC2)cc1)C1CC1 | i
CCOC(=O)N1CCN(S(=O)(=O)c2cc(Cl)c(C)cc2OCC)CC1 | i
CCOc1ccc(NC(=O)c2ccc3c(c2)S(=O)(=O)N=C(C)N3CC(C)C)cc1 | i
CC(C)(C)C(=O)N1CCCN(c2nc3ncccc3o2)CC1 | 35.5µM*
COc1ccccc1N1CCN(c2cc(C)nc3nc(-c4ccc(C)cc4)nn23)CC1 | i
O=C(NCCN1CCOCC1)c1cccc(Br)c1 | i
COc1cc(C(=O)N2CCN(c3ncccn3)CC2)cc(Cl)c1OC | i
O=C(CCC(=O)OCc1ccc(Cl)cc1)Nc1ccc2c(c1)oc1ccccc12 | i
Cc1cc2c(-c3cccc(O)c3)nc(-c3c(C)noc3C)cc2[nH]1 | i
COc1ccc(N2CCCCS2(=O)=O)cc1S(=O)(=O)NCc1ccco1 | i
C=CCNC(=S)Nc1ccccc1F | i
Cc1ccc2[nH]c(C)c(CC(=O)NC(C)c3ccncc3)c2c1 (stereo not given) | i
COc1ccc(-c2[nH]nc3ncc(-c4cccc(F)c4)nc23)c(C)c1 | i
CCCCCc1ccc(-c2ccc(CCCCC)cn2)cc1 | i
c1cnc2nc(C3CCCN3)[nH]c2c1 (stereo not given) | 12.6µM*!
COc1ccc(OCC2(C)COc3ccc(C(=O)NCC(C)C)cc3N2)cc1 (stereo not given) | 25.1µM*
CC(C)(C)c1ccc(-c2csc(NC(=O)COCc3nc4ccccc4c(=O)[nH]3)n2)cc1 | i
Cc1cc(Cl)ccc1S(=O)(=O)N1CCC(n2cnnc2C)CC1 | i
N#CC1CCN(C(=O)c2nc(-c3cccnc3)c3ccccn23)CC1 | 100µM*
O=C(CCC1CCCO1)N1CCSCC1 (stereo not given) | i
SMILES | KDM5B inh
CN(C)C(=O)c1cc(-c2ccccc2S(C)(=O)=O)c2cccn2n1 | i
COCCc1noc(-c2nc(-c3ccccc3F)no2)n1 | i
O=C(CSc1c2c(nc3ccccc13)CCC2)Nc1cccc(C(F)(F)F)c1 | i
CCc1c(C(=O)c2[nH]c(C)c(C(C)=O)c2C)oc2ccc(F)cc12 | i
COc1cccc(-c2nccc3c(=O)cc(N(C)C)oc23)c1 | 31.6µM*
Cc1ccccc1-c1nc(S(=O)(=O)c2ccc3c(c2)OCCO3)c(N2CCN(C)CC2)o1 | i
CC(C)CN(C(=O)CSc1ccc2ccccc2n1)C1CCS(=O)(=O)C1 (stereo not given) | i
CNS(=O)(=O)c1cc(NC(=O)c2cccc(OCc3c(C)noc3C)c2)ccc1C | i
NCc1ccc(-c2cccnc2)cc1 | i
CCCC(C)N1CC2(CCN(C(=O)c3cnc(C)cn3)CC2)OC1=O (stereo not given) | i
O=C(c1ccc(Cl)cc1)N1CC2(CCCN(CC3CC3)C2)Cc2ccccc21 (stereo not given) | i
O=C(Nc1ccc(Cl)c(Cl)c1)c1ccc(-c2ccccc2)cc1 | i
O=C(c1nc(-c2cccnc2)c2ccccn12)N1CCN(c2ncccn2)CC1 | i
O=C(c1cc(-c2ccc(Cl)cc2Cl)on1)N1CCCC1 | i
CCCN1CCN(C(=O)C2(c3ccc(NC(=O)C4CC4)cc3)CCCCC2)CC1 | i
CCN(CC)S(=O)(=O)c1cc(C(=O)Nc2ccc(C(=O)O)cc2)ccc1C | i
Cc1cccc(CN2CCNc3cnc(OCc4cccnc4)cc3C2)c1 | 17.8µM*
COC(=O)[C@@H]1Cc2c([nH]c3ccccc23)[C@H]2C[C@@H](NCCNC(C)=O)C[C@@H](c3ccccc3)N21 | 8.91µM*
COc1ccc(-c2cn3cc(C(=O)NCCO)nc3c(=O)n2CC2CC2)c(F)c1 | i
N#CCc1ccc(OCC(O)Cn2cnc3cc(Cl)ccc3c2=O)cc1 (stereo not given) | i
Cc1ncoc1C(=O)NCc1cccnc1N(C)Cc1ccccc1 | i
CCOC(=O)CC1(NC(=O)N2CCCC2c2cccs2)CCCCC1 (stereo not given) | i
COc1cc(/C=C/C(=O)c2ccccc2OC)ccc1OC(F)F | i
CC(C)OCCCNC(=O)c1ccc(N2CC3CC(C2)[C@H]2CCCC(=O)N2C3)nc1 (stereo not given in full) | i
Cc1ccc2nc(/C(C#N)=C\c3ccc(C)s3)[nH]c2c1 | i
SMILES | KDM5B inh
CCn1ncc(CN2CCCC(C(=O)N3CCN(c4ccccn4)CC3)CCNC(=O)CC2)c1C (stereo not given) | 25.1µM*
COc1ccc(C(=O)NC2CCN(c3cc(-c4cccs4)[nH]n3)CC2)cc1OC | i
CN1C(=O)C(c2ccccc2)CC12CCN(C(=O)C1CCC1)CC2 (stereo not given) | i
COc1cc(C(=O)NCc2nc3ccccc3n2C(C)C)cc(OC)c1OC | i
Cc1cn2nc(C(=O)NCc3cccc(C(F)(F)F)c3)cc2c(N2CCSCC2)n1 | 28.2µM*
N#Cc1nc(C2CC2)oc1N1CCN(C(=O)c2ccc(F)c(F)c2)CC1 | i
COc1cccc(-c2nc(-c3c(C)noc3C)cc3c2cc(C)n3CCN(C)C)c1OC | 39.8µM*
Cc1cnc(C(=O)OC(C)C(=O)c2ccc(C(C)(C)C)cc2)cn1 (stereo not given) | i
CN(c1ccccc1)c1ccc2nnc(-c3cc(C(=O)Nc4ccccn4)ccn3)n2n1 | 11.2µM*
CN(c1ccccc1)c1ccc2nnc(-c3cc(C(=O)NCc4cccnc4)ccn3)n2n1 | 35.5µM*
O=C(N[C@H]1CCN2C(=O)c3cc(Br)ccc3NC(=O)[C@@H]2C1)C1CCNCC1 | i
CCn1cc(S(=O)(=O)N2CCCCCCNC(=O)[C@@H]3CCCC[C@@H]32)cn1 | i
COc1ccc(-n2ccnc2CN2CCN(CC=C(C)C)C(CCO)C2)cc1 (stereo not given) | i
Cc1ccc(S(=O)(=O)N2CCC(C(=O)Nc3nnc(-c4ccc(Cl)cc4)o3)CC2)c(C)c1 | i
Cc1ccc2nc(-c3ccc(C)s3)cc(C(=O)NCCN3CCOCC3)c2c1 | i
CN(CCCN1c2ccccc2CCc2ccccc21)C(=O)C1CNCCO1 (stereo not given) | i
Cc1ccc(CNC(=O)C(CC(C)C)NC(=O)c2ccccc2C)cc1 (stereo not given) | i
C[S+](=O)([O-])N1Cc2ccccc2CC2(CCCN(Cc3cccnc3)C2)C1 (stereo not given) | i
CC(=O)c1ccc(NC(=O)C2(c3ccc(C)cc3)CCCC2)cc1 | i
COC(=O)COc1ccc2c(=O)c(Oc3cccc(C)c3)c(C(F)(F)F)oc2c1 | i
Cc1cc(S(=O)(=O)N[C@@H]2CN(C)C[C@H]2CN(C)C)ccc1Cl | i
COC(=O)[C@@H]1Cc2ncn(Cc3ccc(OC)cc3)c2CN1C(=O)CC(C)(C)CC(=O)O | i
CN1CCC2(C1)CN(Cc1ccccc1)c1ccc(C(=O)NCc3cccs3)cc12 (stereo not given) | 35.5µM*
c1ccc(-c2nnc3sc(Cn4cccn4)nn23)cc1 | i
COc1cc(Cl)c(NCC(=O)NC(C)(C#N)C(C)C)cc1OC (stereo not given) | i
COc1cc(C(=O)NNC(=O)CCNC(=O)c2ccc3ccccc3c2)cc(OC)c1OC | i
